VP16 counter – VP16 counterscreen qHTS for inhibitors of ROR gamma transcriptional activity; Drosophila S2 Gal4-VP16 UAS-luciferase, luminescence, 20 h; Potency, µM (top dose mostly 53.6 µM), for the others: at the top dose activity, negative = inhibition, usual class: inhibitors; 310,000 compounds, 3.5% hits;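 note: Gal4-VP16 expression switched on by copper sulfate through the metallothionein promoter; % is set by controls: 0 for no effect and ±100 for the full control effect; nearly all actives have a fitted effect of over 50% in size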
PINK1 expr mod – A Quantitative High throughput Screen to Identify Chemical Modulators of PINK1 Expression; PINK1 immunofluorescence, high-content cytometry, 24 h; AID 624263, 2012; 410,000 compounds, 0.2% hits; Potency, µM (top dose mostly 76.6 µM), for the others: top-dose activation (PINK1 increase), actives largely listed as activators; active = well fitted activation curve with a large enough effect; inconclusive = small, poorly fitted or top-dose-only effect; cell line not stated here; note: % of control where 0% means no effect; nearly all actives have a fitted effect of over 65% in size
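Readout is PINK1 immunofluorescence, quantified alongside mitochondrial, cell and nuclear markers by laser-scanning microplate cytometry. Cells from a stable line were exposed to compound titrations (5 concentrations) for 24 hours, with CCCP controls.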
ClpP mod – qHTS Assay for Activators of ClpP; ATP-dependent Clp protease proteolytic subunit (Bacillus subtilis (strain 168)), P80244; purified B. subtilis ClpP, FRET peptide cleavage, 20 min; Potency, µM (highest dose often 57.5 µM), for inactives: at the top dose activity change, negative = active; 340,000 compounds, 1.9% hits; AID 651965, 2013; active = well fitted falling curve with a large enough effect; inconclusive = small, poorly fitted or top-dose-only effect; inactive = no such curve, though single readings can be large or run the other way; note: the source files actives as falling curves though it sought activators and does not explain the sign; nearly all actives have a fitted effect of over 65% in size
Target sequence (P80244 whole entry, looked up): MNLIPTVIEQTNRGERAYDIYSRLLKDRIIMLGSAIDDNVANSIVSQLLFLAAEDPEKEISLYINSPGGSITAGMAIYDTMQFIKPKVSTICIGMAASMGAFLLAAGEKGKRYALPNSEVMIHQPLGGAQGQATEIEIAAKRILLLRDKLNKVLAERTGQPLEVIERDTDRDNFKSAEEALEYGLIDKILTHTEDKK
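FRET quenching reversal measured ClpP activation: 10 microg/mL B. subtilis ClpP at pH 8 with the FRET-FV decapeptide, read at 430 nm after 320 nm excitation. The 20-min minus 0-min signal was scaled between DMSO/no-enzyme wells and ADEP (5.8 microM final).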
Epigenetic derep – Quantitative High-Throughput Screen for Regulators of Epigenetic Control | murine LDR cells, GFP reporter derepression, 30 h | Potency, µM (highest dose often 53.9 µM), for the others: at the top dose GFP activation, usual class: activators | 280,000 compounds, 0.2% hits | AID 1865, 2009; note: % of control where 0% means no effect; nearly all actives have a fitted effect of over 60% in size
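GFP-positive cell count by laser-scanning cytometry (objects 20–120 um) after 30 h, 37 C compound exposure of murine LDR cells; reporter is CMV-GFP integrated at a silenced locus, inducible by HDAC or DNMT inhibitors.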
RORg inh – qHTS for inhibitors of ROR gamma transcriptional activity | AID 2551, 2010 | 310,000 compounds, 5.4% hits | Drosophila S2 Gal4-RORgamma UAS-luciferase reporter, 20 h | Potency, µM (doses to about 53.6 µM), for the others: top-dose activity change, negative = inhibition, hits mostly inhibitors; note: % is set by controls: 0 for no effect and ±100 for the full control effect; nearly all actives have a fitted effect of over 60% in size
Target sequence (P51450 whole entry, looked up, the tested form may be a part): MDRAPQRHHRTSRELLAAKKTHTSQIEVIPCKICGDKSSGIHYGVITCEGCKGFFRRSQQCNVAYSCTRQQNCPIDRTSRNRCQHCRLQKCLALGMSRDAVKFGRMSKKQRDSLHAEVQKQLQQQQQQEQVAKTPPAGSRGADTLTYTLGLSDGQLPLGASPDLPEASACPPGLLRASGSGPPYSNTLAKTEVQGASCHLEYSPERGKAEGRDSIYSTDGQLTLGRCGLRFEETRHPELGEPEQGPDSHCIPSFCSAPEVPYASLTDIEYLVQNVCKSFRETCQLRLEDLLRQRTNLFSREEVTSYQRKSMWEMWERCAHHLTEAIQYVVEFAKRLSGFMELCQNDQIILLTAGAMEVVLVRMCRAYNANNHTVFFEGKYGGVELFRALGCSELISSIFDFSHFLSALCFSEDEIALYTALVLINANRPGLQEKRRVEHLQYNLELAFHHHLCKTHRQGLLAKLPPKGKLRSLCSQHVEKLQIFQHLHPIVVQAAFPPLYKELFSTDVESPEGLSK
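ROR gamma transcriptional activity was tracked as Gal4-UAS luciferase output in stably transfected Drosophila Schneider cells, with compound added 1 hr before 700 uM copper sulfate induction and a 20 hr ambient-temperature incubation.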
Sfp inh – qHTS Assay for Inhibitors of Bacillus subtilis Sfp phosphopantetheinyl transferase (PPTase); Potency, µM, for inactives: largest response in the series, negative = inhibition, actives largely listed as inhibitors; Biochemical Sfp PPTase activity, qHTS; 310,000 compounds, 3.5% hits;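 note: the enzyme is Sfp with the accession as filed and its product quenches rhodamine fluorescence; 0% = enzyme reaction without inhibitor and -100% = no enzyme wells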
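Compounds were incubated with enzyme (final 15 nM) for 15 min at room temperature before substrate addition started the reaction. Fluorescence at 525 nm excitation, 598 nm emission was recorded immediately and after 30 minutes.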
Numbers without * were called inactive; [ ] = dose if it differs, or a comment. A selection: hits, their analogues and other compounds. The true share with any hit is near 8.1%. Unless noted, calls come from the whole dose curve; as a rule, active = well fitted curve in the direction sought with a large enough effect; inconclusive = small, poorly fitted or top-dose-only effect, or another doubt; inactive = no such curve, though single readings can be large; an effect the other way counts as inactive or inconclusive. Potency is the fitted concentration of half-maximal effect.

Results for O=C(N/N=C/c1cccc(Oc2ccccc2)c1)c1cccc(O)c1 ?
VP16 counter: -0.1%; PINK1 expr mod: 3.8%; ClpP mod: -0.3%; RORg inh: 20.4%; Sfp inh: -2.9%

What do the screens show for `Cc1cccc(NC(=S)NC2CCN(Cc3ccccc3)CC2)c1C`?
VP16 counter: -87.6%; PINK1 expr mod: -2.3%; ClpP mod: -2.7%; Epigenetic derep: -1.1%; RORg inh: inconclusive; Sfp inh: 19.4%

Results for COc1ccccc1CCn1c(N)c(C#N)c2nc3ccccc3nc21 ?
VP16 counter: -29.5%; PINK1 expr mod: 21.5%[38.3 µM]; ClpP mod: 31.6µM*; Epigenetic derep: inconclusive; RORg inh: 17.1%; Sfp inh: -17.2%

How did O=C(Nc1ccc(Cl)cc1)N1CCc2ccccc2C1 do in these assays?
VP16 counter: inconclusive; PINK1 expr mod: -0.4%; Epigenetic derep: 14.8%; RORg inh: 0.891µM*; Sfp inh: 79.4µM*

Results for CCCNC(=O)COc1nc2ccccc2nc1N1CCOCC1 ?
VP16 counter: -9.1%; PINK1 expr mod: 3.8%; ClpP mod: -1.4%; Epigenetic derep: -2.0%; RORg inh: 2.9%; Sfp inh: 16.9%

What do the screens show for `C=C(C)C(=O)/C=C/c1ccc(C(F)(F)F)cc1`?
VP16 counter: 4.8%; Epigenetic derep: -0.3%; RORg inh: -25.5%; Sfp inh: 2.9%

How did O=C(c1ccc(-c2cccc(Cl)c2Cl)o1)N1CCOCC1 do in these assays?
VP16 counter: 17.8%; PINK1 expr mod: 0.3%; ClpP mod: 1.2%; Epigenetic derep: -1.5%; RORg inh: 9.9%; Sfp inh: 79.4µM*

What do the screens show for `CN1/C(=C\C(=S)Nc2ccccc2)C(C)(C)c2ccccc21`?
VP16 counter: inconclusive; PINK1 expr mod: 11.4%; Epigenetic derep: 9.5%; RORg inh: inconclusive; Sfp inh: 31.6µM*

Results for CC1CCN(S(=O)(=O)c2ccc3c(c2)oc(=O)n3CC(=O)NC(C)c2ccccc2)CC1 (centres undefined) ?
PINK1 expr mod: 2.8%; ClpP mod: -1.7%; Epigenetic derep: 0.0%

What do the screens show for `Cc1cc2nccc(C)c2cc1C`?
ClpP mod: -12.1%

What do the screens show for `CC(NC(=O)c1ccc([N+](=O)[O-])o1)C12CC3CC(CC(C3)C1)C2` (centres undefined)?
VP16 counter: -13.2%; PINK1 expr mod: -1.3%; RORg inh: 2.51µM*; Sfp inh: -9.9%

What do the screens show for `CC1CCN(C(=O)CN2CCSc3ccccc32)CC1`?
PINK1 expr mod: 2.5%; ClpP mod: -0.2%; Epigenetic derep: -1.2%

Results for Cc1ccc(NC(=O)c2c(C)oc3c2C2=NCCN2C=N3)cc1F ?
PINK1 expr mod: -0.5%; ClpP mod: -4.5%; Epigenetic derep: 2.9%

What do the screens show for `CCOCC(=O)Nc1cc(S(=O)(=O)N2CCOCC2)ccc1N1CCCCC1`?
VP16 counter: -19.2%; PINK1 expr mod: 2.2%; Epigenetic derep: 3.9%; RORg inh: 9.3%; Sfp inh: 11.2µM*

What do the screens show for `COc1cccc([C@H]2Oc3ccc(OC)cc3/C(=N\O[C@@H]3O[C@H](COC(C)=O)[C@H](OC(C)=O)[C@H](OC(C)=O)[C@H]3OC(C)=O)[C@@H]2O)c1`?
VP16 counter: -1.2%[10 µM]; Epigenetic derep: 0.0%[10.1 µM]; RORg inh: 9.3%[10 µM]; Sfp inh: 16.6%

What do the screens show for `Cc1ccc(CC2CC(=O)N(c3nc4ccccc4s3)C2=O)cc1` (centres undefined)?
VP16 counter: 0.8%; PINK1 expr mod: -0.5%; ClpP mod: -0.5%; Epigenetic derep: -2.9%; RORg inh: 4.7%; Sfp inh: 8.5%

What do the screens show for `O=C(NCc1cccs1)c1ccc(CSc2nc3ccncc3n2Cc2ccccc2F)cc1`?
PINK1 expr mod: 1.8%; ClpP mod: -10.1%; Epigenetic derep: 0.0%

Results for COc1cc(C2CC(c3ccccc3)=NN2c2ccccc2)ccc1OCC(=O)O (centres undefined) ?
VP16 counter: -5.8%; PINK1 expr mod: -2.6%; RORg inh: -28.7%; Sfp inh: -11.2%

Results for CCN(CC)S(=O)(=O)c1cccc(NC(=O)CN(C)Cc2cccc(OC)c2)c1 ?
VP16 counter: -7.7%; PINK1 expr mod: -1.0%; Epigenetic derep: 6.7%; RORg inh: 1.6%; Sfp inh: 89.1µM*

Results for Cc1oc(C)c2c(=O)ccc3c(c12)OC(N)=C(C#N)C3c1ccccc1Cl (centres undefined) ?
VP16 counter: 1.8%; PINK1 expr mod: inconclusive; ClpP mod: -3.6%; Epigenetic derep: 1.0%; RORg inh: -20.6%; Sfp inh: 50.1µM*

How did COC(=O)c1ccc(COc2ccc(C)c(C)c2)o1 do in these assays?
VP16 counter: 2.3%; PINK1 expr mod: -1.7%; ClpP mod: -2.1%; RORg inh: -2.5%; Sfp inh: -7.3%

Results for COc1ccc(-c2cnc3c(c2)CCC3(C#N)C#N)cc1 ?
VP16 counter: 3.2%; PINK1 expr mod: 17.8%; ClpP mod: 15.8µM*; Epigenetic derep: 1.9%; RORg inh: inconclusive; Sfp inh: 2.6%

Results for Cc1csc[n+]1CC(=O)c1ccccc1 ?
ClpP mod: -2.6%

How did CC(C)(C)OC(=O)NCc1ccc(NC(=O)c2nc[nH]c2C(=O)NCCNC(=O)c2[nH]cnc2C(=O)Nc2ccc(CNC(=O)OC(C)(C)C)cc2)cc1 do in these assays?
PINK1 expr mod: 2.8%; ClpP mod: 121.0%

How did CC1CCN(CCCNC(=O)c2ccc3c(=O)n(Cc4ccc(Cl)cc4)c(=S)[nH]c3c2)CC1 do in these assays?
VP16 counter: 20µM*; PINK1 expr mod: -1.5%; ClpP mod: -0.5%; Epigenetic derep: 12.4%; RORg inh: 12.6µM*; Sfp inh: 79.4µM*

How did O=C(Nc1ccc(Cc2ccncc2)cc1)c1ccc(S(=O)(=O)N2CCCC2)cc1 do in these assays?
VP16 counter: 11.2µM*; PINK1 expr mod: -1.0%; Epigenetic derep: -0.4%; RORg inh: inconclusive; Sfp inh: -10.0%

How did Cc1cc(=O)[nH]c(SCC(=O)Nc2nc(-c3ccccc3)cs2)n1 do in these assays?
VP16 counter: 12.0%; PINK1 expr mod: -1.0%; ClpP mod: -1.4%; Epigenetic derep: -1.0%; RORg inh: 35.5%; Sfp inh: -6.1%

Results for COc1cccc(C(=O)CC(=O)C(=O)Nc2cccc([N+](=O)[O-])c2C)c1 ?
VP16 counter: inconclusive; PINK1 expr mod: 8.5%; RORg inh: 14.1µM*; Sfp inh: 3.0%

Screening data (PubChem BioAssay)
